From PubChem BioAssay (EPA / NIEHS)
Activity calls are given as the source filed them. The calls were made as follows: active = hit-call score of the fitted dose curve at least 0.9, where 1 is the maximum; inactive = score below 0.9.

Legend:
Settings in all cases: mRNA level, 48 h; actives raise or lower the signal
[1] = read-out: MYC, MYC (gene 4609); assay: LTEA_HepaRG_MYC: Life Technologies and Expression Analysis (LTEA) Assay for MYC using HepaRG (AID 2283518)
In short: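 MYC transcript changes, up or down relative to 0.5% DMSO, from TaqMan qRT-PCR normalized to three housekeeping genes. Human HepaRG cultures received chemicals for 48 h at eight half-log concentrations up to 100 uM, in duplicate.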

[2] = read-out: matrix metalloproteinase-3 (MMP3), MMP3 (gene 4314); assay: LTEA_HepaRG_MMP3: Life Technologies and Expression Analysis (LTEA) Assay for matrix metalloproteinase-3 (MMP3) using HepaRG (AID 2283519)
In short: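 HepaRG cells (~100,000/well) in serum-free induction medium were dosed in duplicate for 48 h with an 8-point half-log series from 100 uM, 0.5% DMSO. MMP3 mRNA was quantified by Fluidigm TaqMan qRT-PCR, normalized to three housekeeping genes.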

[3] = read-out: Paternally Expressed 10 (PEG10), PEG10 (gene 23089); assay: LTEA_HepaRG_PEG10: Life Technologies and Expression Analysis (LTEA) Assay for Paternally Expressed 10 (PEG10) using HepaRG (AID 2283520)
In short: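 Differentiated HepaRG cells, plated 48 h then switched to serum-free induction medium, were exposed in duplicate for 48 h to eight half-log concentrations topping at 100 uM in 0.5% DMSO. PEG10 mRNA was quantified by TaqMan qRT-PCR, normalised to ACTB, GAPDH and POLR2A.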

[4] = read-out: Protein phosphatase 2A (PPP2R4), PTPA (gene 5524); assay: LTEA_HepaRG_PPP2R4: Life Technologies and Expression Analysis (LTEA) Assay for Protein phosphatase 2A (PPP2R4) using HepaRG (AID 2283522)
In short: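 Differentiated HepaRG cells in serum-free induction medium were exposed in duplicate for 48 h to eight concentrations, top 100 uM with half-log dilutions, in 0.5% DMSO. PPP2R4 mRNA was quantified by TaqMan qRT-PCR, normalized to ACTB, GAPDH and POLR2A.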

[5] = read-out: Phosphatase and tensin (PTEN), PTEN (gene 5728); assay: LTEA_HepaRG_PTEN: Life Technologies and Expression Analysis (LTEA) Assay for Phosphatase and tensin (PTEN) using HepaRG (AID 2283523)
In short: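 HepaRG cells, 48 h after plating, exposed in duplicate for 48 h in serum-free induction medium to 8 half-log concentrations up to 100 uM (0.5% DMSO). PTEN mRNA by qRT-PCR, normalized to ACTB, GAPDH, POLR2A; bidirectional fit versus DMSO.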

[6] = read-out: solute carrier (SLC22A1), SLC22A1 (gene 6580); assay: LTEA_HepaRG_SLC22A1: Life Technologies and Expression Analysis (LTEA) Assay for solute carrier (SLC22A1) using HepaRG (AID 2283524)
In short: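 Differentiated human HepaRG cells in serum-free induction medium, exposed 48 h in duplicate to 8-point half-log series from 100 µM top in 0.5% DMSO. SLC22A1 mRNA by TaqMan qRT-PCR normalized to ACTB, GAPDH, POLR2A; bidirectional fit versus DMSO.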

[7] = read-out: Pyruvate Dehydrogenase Kinase 4 (PDK4), PDK4 (gene 5166); assay: LTEA_HepaRG_PDK4: Life Technologies and Expression Analysis (LTEA) Assay for Pyruvate Dehydrogenase Kinase 4 (PDK4) using HepaRG (AID 2283525)
In short: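 HepaRG cells plated 48 h, then switched to serum-free induction medium and exposed in duplicate for 48 h to 8 half-log concentrations from 100 uM in 0.5% DMSO. PDK4 mRNA measured by qRT-PCR, normalized to ACTB, GAPDH and POLR2A; bidirectional fit versus DMSO.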

[8] = read-out: NAD(P)H dehydrogenase [quinone] 1 (NQO1), NQO1 (gene 1728); assay: LTEA_HepaRG_NQO1: Life Technologies and Expression Analysis (LTEA) Assay for NAD(P)H dehydrogenase [quinone] 1 (NQO1) using HepaRG (AID 2283526)
In short: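 Differentiated HepaRG cells, plated 48 h and then switched to serum-free induction medium, were exposed in duplicate for 48 h to 8-point half-log concentrations up to 100 uM in 0.5% DMSO. mRNA measured by qRT-PCR, normalized to ACTB, GAPDH, POLR2A; bidirectional fit versus DMSO.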

[9] = read-out: Nuclear factor erythroid 2-related factor 2 (Homo sapiens) (UniProt Q16236); assay: LTEA_HepaRG_NFE2L2: Life Technologies and Expression Analysis (LTEA) Assay for Nuclear factor erythroid 2-related factor 2 (NFE2L2) Transcription Factor using HepaRG (AID 2283527)
In short: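 Differentiated human HepaRG cells, serum-free induction medium, exposed 48 h in duplicate to eight half-log concentrations up to 100 uM in 0.5% DMSO. NFE2L2 mRNA by Fluidigm TaqMan qRT-PCR, normalised to ACTB, GAPDH, POLR2A; bidirectional change versus DMSO.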

[10] = read-out: succinate dehydrogenase complex iron sulfur subunit B (SDHB), SDHB (gene 6390); assay: LTEA_HepaRG_SDHB: Life Technologies and Expression Analysis (LTEA) Assay for succinate dehydrogenase complex iron sulfur subunit B (SDHB) using HepaRG (AID 2283528)
In short: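 SDHB transcript level read by TaqMan qRT-PCR, housekeeping-normalised (ACTB, GAPDH, POLR2A), after 48 h chemical treatment of plated HepaRG cells; eight concentrations top 100 uM, half-log steps, 0.5% DMSO, duplicates; fitted both directions against DMSO.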

[11] = read-out: Signal transducer and activator of transcription 3 (Homo sapiens) (UniProt P40763); assay: LTEA_HepaRG_STAT3: Life Technologies and Expression Analysis (LTEA) Assay for Signal transducer and activator of transcription (STAT3) using HepaRG (AID 2283529)
In short: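 Differentiated HepaRG cells, serum-free induction medium, dosed 48 h in duplicate, 8 half-log concentrations from 100 uM in 0.5% DMSO. STAT3 mRNA by qRT-PCR, normalised to ACTB, GAPDH, POLR2A; bidirectional fit versus DMSO.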

[12] = read-out: solute carrier (SLCO1B1), SLCO1B1 (gene 10599); assay: LTEA_HepaRG_SLCO1B1: Life Technologies and Expression Analysis (LTEA) Assay for solute carrier (SLCO1B1) using HepaRG (AID 2283530)
In short: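 SLCO1B1 transcript levels were quantified by TaqMan qRT-PCR using three housekeeping genes for normalization. This followed 48 h chemical exposure (100 uM top, half-log, 8 points, 0.5% DMSO) of HepaRG liver cells, with gain or loss fitted relative to DMSO.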

[13] = read-out: sulfotransferase 2A1 (SULT2A1), SULT2A1 (gene 6822); assay: LTEA_HepaRG_SULT2A1: Life Technologies and Expression Analysis (LTEA) Assay for sulfotransferase 2A1 (SULT2A1) using HepaRG (AID 2283531)
In short: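 Expression change of SULT2A1, by qRT-PCR with three housekeeping-gene normalization, was scored bidirectionally versus DMSO. Cells: differentiated HepaRG, dosed in duplicate for 48 h across 8 points, highest 100 µM, half-log dilution, 0.5% DMSO.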

[14] = read-out: Transforming Growth Factor (TGFA), TGFA (gene 7039); assay: LTEA_HepaRG_TGFA: Life Technologies and Expression Analysis (LTEA) Assay for Transforming Growth Factor (TGFA) using HepaRG (AID 2283532)
In short: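 Differentiated HepaRG cells exposed 48 hours in serum-free induction medium, 0.5% DMSO vehicle, 8-point half-log series from 100 uM, in duplicate. TGFA mRNA by TaqMan qRT-PCR, normalised to ACTB, GAPDH, POLR2A; bidirectional fit versus DMSO.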

[15] = read-out: Transforming Growth Factor (TGFB1), TGFB1 (gene 7040); assay: LTEA_HepaRG_TGFB1: Life Technologies and Expression Analysis (LTEA) Assay for Transforming Growth Factor (TGFB1) Transporter using HepaRG (AID 2283533)
In short: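 TGFB1 transcript measured by qRT-PCR with normalisation to three housekeeping genes (ACTB, GAPDH, POLR2A); human HepaRG line treated in duplicate for 48 hr with an 8-point series topping at 100 uM, 0.5% DMSO vehicle, bidirectionally fitted.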

[16] = read-out: TIMP1, TIMP1 (gene 7076); assay: LTEA_HepaRG_TIMP1: Life Technologies and Expression Analysis (LTEA) Assay for TIMP1 using HepaRG (AID 2283534);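 also: TaqMan qRT-PCR signal normalized to ACTB GAPDH and POLR2A housekeeping genes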
In short: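 Bidirectional change in TIMP1 transcript versus 0.5% DMSO, measured by TaqMan qRT-PCR with three housekeeping genes for normalization. HepaRG human liver cells dosed 48 h in duplicate, top concentration 100 uM with half-log dilutions.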

[17] = read-out: Tumor necrosis factor receptor 1 (TNFRSF1A), TNFRSF1A (gene 7132); assay: LTEA_HepaRG_TNFRSF1A: Life Technologies and Expression Analysis (LTEA) Assay for Tumor necrosis factor receptor 1 (TNFRSF1A) using HepaRG (AID 2283535)
In short: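 mRNA measured by qRT-PCR (TaqMan, Fluidigm arrays) against ACTB/GAPDH/POLR2A housekeepers after 48 h chemical exposure of HepaRG cells. Top concentration 100 uM, half-log 8-point series, duplicates; vehicle 0.5% DMSO, both fit directions.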

[18] = read-out: Thyroid Hormone Responsive (THRSP), THRSP (gene 7069); assay: LTEA_HepaRG_THRSP: Life Technologies and Expression Analysis (LTEA) Assay for Thyroid Hormone Responsive (THRSP) using HepaRG (AID 2283536)
In short: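 Differentiated HepaRG cells treated 48 h in serum-free induction medium with 8 half-log concentrations up to 100 uM (0.5% DMSO), duplicates. THRSP mRNA by TaqMan qRT-PCR normalised to ACTB, GAPDH, POLR2A; bidirectional fit versus DMSO.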

[19] = read-out: matrix metalloproteinase-10 (MMP10), MMP10 (gene 4319); assay: LTEA_HepaRG_MMP10: Life Technologies and Expression Analysis (LTEA) Assay for matrix metalloproteinase-10 (MMP10) using HepaRG (AID 2283517)
In short: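 Differentiated HepaRG cells in serum-free induction medium exposed 48 h in duplicate to 8-point half-log series up to 100 uM in 0.5% DMSO. mRNA quantified by qRT-PCR, normalised to ACTB, GAPDH, POLR2A; bidirectional fit versus DMSO.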

[20] = read-out: Nuclear factor NF-kappa-B p105 subunit (Homo sapiens) (UniProt P19838); assay: LTEA_HepaRG_NFKB1: Life Technologies and Expression Analysis (LTEA) Assay for Nuclear Factor Kappa B Subunit 1 (NFKB1) using HepaRG (AID 2283521)
In short: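 NFKB1 transcript was measured by TaqMan qRT-PCR on Fluidigm arrays, normalised to three housekeeping genes and fitted in both directions against 0.5% DMSO. HepaRG cells were dosed in duplicate for 48 h in serum-free induction medium, eight half-log steps from 100 uM.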

Measured: AC50

Chain of Signal transducer and activator of transcription 3 (Homo sapiens) (P40763 whole entry, looked up): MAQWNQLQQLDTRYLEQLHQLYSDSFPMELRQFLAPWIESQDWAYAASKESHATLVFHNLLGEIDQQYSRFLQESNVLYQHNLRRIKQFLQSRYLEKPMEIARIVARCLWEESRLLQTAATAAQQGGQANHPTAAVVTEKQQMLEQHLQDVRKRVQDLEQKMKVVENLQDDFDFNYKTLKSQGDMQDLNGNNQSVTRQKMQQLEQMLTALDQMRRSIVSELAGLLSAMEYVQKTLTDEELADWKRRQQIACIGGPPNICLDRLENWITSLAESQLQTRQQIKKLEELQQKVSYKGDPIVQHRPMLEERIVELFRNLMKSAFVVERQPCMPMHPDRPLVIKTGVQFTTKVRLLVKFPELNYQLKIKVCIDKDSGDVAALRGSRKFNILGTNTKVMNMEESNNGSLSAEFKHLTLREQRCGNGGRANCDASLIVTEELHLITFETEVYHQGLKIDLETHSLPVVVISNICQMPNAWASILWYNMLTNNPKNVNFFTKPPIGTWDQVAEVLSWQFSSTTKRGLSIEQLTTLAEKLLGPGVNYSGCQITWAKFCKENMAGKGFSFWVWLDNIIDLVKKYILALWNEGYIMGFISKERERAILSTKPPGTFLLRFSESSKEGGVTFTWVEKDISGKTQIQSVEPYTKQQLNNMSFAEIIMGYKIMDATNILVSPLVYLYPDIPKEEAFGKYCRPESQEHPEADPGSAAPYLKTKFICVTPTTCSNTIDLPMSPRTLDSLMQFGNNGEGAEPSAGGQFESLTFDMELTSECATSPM
Chain of Nuclear factor erythroid 2-related factor 2 (Homo sapiens) (Q16236 whole entry, looked up): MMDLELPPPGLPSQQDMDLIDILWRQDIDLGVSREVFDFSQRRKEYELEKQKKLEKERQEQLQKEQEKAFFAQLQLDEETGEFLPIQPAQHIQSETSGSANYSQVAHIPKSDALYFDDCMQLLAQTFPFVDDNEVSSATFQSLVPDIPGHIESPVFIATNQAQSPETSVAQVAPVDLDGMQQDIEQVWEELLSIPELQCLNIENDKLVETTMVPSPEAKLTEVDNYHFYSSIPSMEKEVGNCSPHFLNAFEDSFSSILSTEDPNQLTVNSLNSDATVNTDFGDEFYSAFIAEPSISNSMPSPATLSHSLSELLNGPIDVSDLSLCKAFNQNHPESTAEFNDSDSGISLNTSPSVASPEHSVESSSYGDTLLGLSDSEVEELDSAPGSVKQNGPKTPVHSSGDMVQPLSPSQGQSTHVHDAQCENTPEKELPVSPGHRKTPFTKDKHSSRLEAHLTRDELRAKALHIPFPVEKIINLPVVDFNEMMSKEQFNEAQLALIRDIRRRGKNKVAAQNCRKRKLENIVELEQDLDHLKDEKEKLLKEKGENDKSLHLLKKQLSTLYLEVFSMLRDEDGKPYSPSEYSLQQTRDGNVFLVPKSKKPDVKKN
Chain of Nuclear factor NF-kappa-B p105 subunit (Homo sapiens) (P19838 whole entry, looked up): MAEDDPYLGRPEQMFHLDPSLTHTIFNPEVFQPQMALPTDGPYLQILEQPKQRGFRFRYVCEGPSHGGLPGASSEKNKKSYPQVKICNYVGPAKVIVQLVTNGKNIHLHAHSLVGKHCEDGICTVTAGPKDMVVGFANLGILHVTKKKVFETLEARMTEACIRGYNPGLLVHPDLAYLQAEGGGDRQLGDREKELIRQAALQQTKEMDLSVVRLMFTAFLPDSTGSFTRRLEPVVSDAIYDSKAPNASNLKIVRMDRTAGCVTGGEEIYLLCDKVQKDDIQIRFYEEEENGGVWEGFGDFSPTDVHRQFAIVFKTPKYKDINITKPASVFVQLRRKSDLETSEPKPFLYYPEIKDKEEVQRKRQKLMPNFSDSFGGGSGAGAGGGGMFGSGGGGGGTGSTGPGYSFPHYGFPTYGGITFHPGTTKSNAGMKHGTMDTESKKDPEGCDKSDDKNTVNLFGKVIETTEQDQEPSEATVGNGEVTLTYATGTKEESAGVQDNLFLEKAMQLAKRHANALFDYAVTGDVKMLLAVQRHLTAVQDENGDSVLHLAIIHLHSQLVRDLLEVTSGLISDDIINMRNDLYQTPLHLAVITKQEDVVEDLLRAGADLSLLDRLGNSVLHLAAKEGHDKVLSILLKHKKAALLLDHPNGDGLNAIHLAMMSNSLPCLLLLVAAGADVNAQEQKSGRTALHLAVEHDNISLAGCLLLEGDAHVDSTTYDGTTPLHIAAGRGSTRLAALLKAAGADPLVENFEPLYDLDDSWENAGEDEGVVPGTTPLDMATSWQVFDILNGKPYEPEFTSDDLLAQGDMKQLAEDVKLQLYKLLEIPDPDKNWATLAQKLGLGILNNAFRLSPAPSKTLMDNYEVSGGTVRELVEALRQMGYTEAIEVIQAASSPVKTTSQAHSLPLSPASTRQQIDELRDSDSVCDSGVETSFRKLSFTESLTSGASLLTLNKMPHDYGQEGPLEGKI

CC(C)(O)C(=O)Nc1ccc([N+](=O)[O-])c(C(F)(F)F)c1
active: [1] 0.0308 µM | [2] 0.0298 µM | [3] 25 µM | [4] 0.0226 µM | [8] 0.0268 µM | [12] 0.0191 µM | [14] 0.0264 µM
not listed: [19] | [20]
inactive: all other assays above

ClC1=C(Cl)[C@]2(Cl)[C@@H]3[C@@H](Cl)[C@H]4O[C@H]4[C@@H]3C1(Cl)C2(Cl)Cl
active: [6] 50 µM
not listed: [10]
inactive: all other assays above

CCCCCCOC(=O)c1ccccc1C(=O)OCCCCCC
active: [6] 0.0876 µM
not listed: [19]
inactive: all other assays above
